# High-throughput results deposited in PubChem BioAssay by Broad Institute.
# A selection: hits, their analogues and other compounds. The true share with any hit is near 3.9%.
# Casp6 inh = inhibitors of human caspase-6 | actives 0.53% (n = 350,000) | inhibition, % at 12.5 µM | P55212 | purified caspase-6, Z-VEID-R110 cleavage fluorescence;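 active = mean inhibition across replicates at least about 35%, with every replicate also reaching that limit, limit read from the data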;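 also: 0% = median of neutral control wells and 100% = no fluorescence left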
# Target sequence (P55212 24-179 limits assumed): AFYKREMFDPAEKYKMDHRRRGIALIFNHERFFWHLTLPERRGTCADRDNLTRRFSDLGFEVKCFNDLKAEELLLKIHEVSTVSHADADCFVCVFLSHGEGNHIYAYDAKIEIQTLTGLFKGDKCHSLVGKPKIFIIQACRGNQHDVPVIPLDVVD
# Target sequence (P55212 194-293 limits assumed): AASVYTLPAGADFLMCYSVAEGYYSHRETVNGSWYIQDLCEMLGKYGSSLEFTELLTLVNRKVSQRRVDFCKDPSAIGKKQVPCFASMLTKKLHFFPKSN
# CDK5 p35 inh = inhibitors of human CDK5/p35 kinase; inhibition, % at 10 µM; actives 0.01% (n = 330,000); Recombinant CDK5/p35, ADP-Glo luminescence, 60 min; Q00535+Q15078;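 active = highest replicate inhibition of at least 50% and at least 75% of replicates reaching 50%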;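 also: plate controls were DMSO neutral control for no effect and GW8510 at 10 µM for full effect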
# ALR H2O2 inh = human ALR oxidase inhibition via reduced H2O2. P55789. purified ALR, DTT oxidation, H2O2 HRP-luminol luminescence. inhibition, % (no concentration beside the values). actives 3.8% (n = 290,000). AID 485317;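 active = mean replicate inhibition above about 79%, with every replicate also reaching it, limit read from the data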
# Target sequence (P55789 whole entry, looked up): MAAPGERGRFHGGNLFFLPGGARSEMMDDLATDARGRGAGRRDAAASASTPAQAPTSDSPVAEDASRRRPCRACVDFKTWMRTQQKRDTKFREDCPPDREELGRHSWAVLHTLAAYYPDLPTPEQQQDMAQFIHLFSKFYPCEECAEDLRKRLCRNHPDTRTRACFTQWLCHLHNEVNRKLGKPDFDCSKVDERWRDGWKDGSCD
# Glyco luc inh = N-linked glycosylation inhibition | reporter increase, % at 12.5 µM | actives 0.23% (n = 360,000) | AID 588692 | D54 ERlucT glycosylation luciferase reporter, 24 h; percent of 100 nM tunicamycin response;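 active = mean luciferase reporter signal, scaled so untreated is 0 and the glycosylation-blocking control 100, at or above a set limit in every replicate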;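 also: luciferase carries N-glycosylation sites so blocking glycosylation raises the light; 0% = median of neutral control wells and 100% = median of 100 nM tunicamycin wells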
# SUMO Mot1 rescue = SUMOylation pathway inhibition by Mot1-301 growth rescue | S. cerevisiae Mot1-301 growth rescue, ATP luminescence, 38.5C; percent above DMSO median, 100 means doubled | growth rescue, % at 18.8 µM | actives 1% (n = 320,000) | AID 2716;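 active = every valid replicate shows activation above 250% relative to neutral control wells; inactive = the rest, any valid replicate at or below 250%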;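 also: OY570 slx delta 5 strain wells were the positive control but not used for scaling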
# NSD2 inh = inhibitors of human histone methyltransferase NSD2 | O96028 | NSD2 peptide methylation, AlphaScreen, 120 min | inhibition, % at 12.5 µM | actives 0.54% (n = 310,000); in the data active = inhibition above about 50%
# Starred values were filed as active, the others as inactive; i = inactive; nt = no result given.
SMILES,Casp6 inh,CDK5 p35 inh,ALR H2O2 inh,Glyco luc inh,SUMO Mot1 rescue,NSD2 inh
O=C(C[C@@H]1CC[C@H]2[C@@H](COC[C@@H](O)CN2Cc2ccc(Oc3ccccc3)cc2)O1)N1CCCCC1,0,nt,nt,nt,nt,nt
CC(=O)N1CCC(=NNC(=O)c2cccs2)CC1,nt,-1,77*,2,8,-1
COc1cccc2nc3c(C(=O)NCCN(C)C)cccc3cc12,-74,2,nt,49*,nt,nt
CCOc1ccccc1NC(=O)CN(c1cc(C)cc(C)c1)S(=O)(=O)c1c(C)noc1C,1,1,-24,-3,1,nt
O=C(O)c1cc([N+](=O)[O-])ccc1Nc1ccccc1,2,2,9,2,-10,1
CC(=O)C1=C(c2ccccc2)N(C(C)=O)n2c(C)nnc2S1,6,-3,99*,3,11,8
O=C(O)C1=C(C2CCCCC2)C(=O)c2ccccc21,0,1,nt,0,nt,0
COc1cc(/C=N/NC(=O)c2cccc([N+](=O)[O-])c2)ccc1OCc1ccccc1,23,0,-14,-3,19,-1
O=c1[nH]c2ccc(NC(=S)Nc3ccccc3)cc2[nH]1,2,-6,90*,4,2,-1
COc1cccc(-c2nc(CS(=O)CC(=O)NC3CC3)c(C)o2)c1 (configuration not stated),-2,0,99*,0,6,nt
CCCCN1CNC(=S)N(CCc2ccc(OCC)c(OCC)c2)C1,-3,0,4,-2,-32,0
CC1CCCCN1CC(=O)Nc1ccc(N2CCCCCC2)cc1 (configuration not stated),6,0,99*,-3,-8,29
O=C(NNC(=O)c1ccncc1)Nc1cccc([N+](=O)[O-])c1,-1,-1,14,-1,430*,16
O=C(O)c1ccc(-n2c(-c3ccc(Br)cc3)n[nH]c2=S)cc1,nt,4,92*,1,-3,0
COc1ccc(NC2=C(c3ccc(OC)cc3)C(=O)c3ccccc32)cc1,3,0,nt,0,9,8
Cc1cc(C(=O)Nc2cccc3c2O[C@@H](CN(C)C(=O)NC(C)C)[C@H](C)CN([C@H](C)CO)C3=O)n(C)n1,-1,nt,nt,nt,nt,nt
CN(C[C@H]1[C@@H](c2ccccc2)[C@H](CO)N1C(=O)C1CCC1)C(=O)c1ccccn1,0,nt,nt,nt,nt,nt
O=C(NNC(=O)c1cccs1)c1ccc(Br)o1,5,0,96*,1,2,nt
Brc1ccc(-c2csc(-c3c[nH]c4ccccc34)n2)cc1,nt,0,-4,3,-5,-1
CCOC(=O)C(=O)NNc1ccccc1OC,-3,1,99*,0,12,-1
Nc1cc(C(F)(F)F)ccc1C(=O)O,1,-3,97*,2,7,nt
CC(=O)Nc1ccc(S(=O)(=O)NNc2cccc(C)c2)cc1,2,0,99*,2,-16,8
Cc1ccccc1C(=O)NCC(=O)NNC(=O)CCN1CCN(c2ccccc2)CC1,-1,-1,3,2,-1,-3
CCN(CC)S(=O)(=O)c1ccc(N=Nc2c(C)[nH]n(C(N)=S)c2=O)cc1,nt,-2,95*,0,3,-3
Cc1ccc(NC(=S)c2ccccc2)cc1,nt,1,4,-4,324*,3
SMILES,Casp6 inh,CDK5 p35 inh,ALR H2O2 inh,Glyco luc inh,SUMO Mot1 rescue,NSD2 inh
COc1ccc(C(=O)Nc2ccccc2C(=O)Nc2ccc(C(=O)O)cc2)cc1,-1,0,28,2,128,2
COc1cc(/C=N/NC(=O)c2ccncc2)ccc1Oc1ccc([N+](=O)[O-])cn1,-1,-1,-3,3,3,-2
COCCN(C(=O)COC(=O)CSc1ccc2ccccc2c1)c1c(N)n(Cc2ccccc2)c(=O)[nH]c1=O,5,0,98*,0,-11,0
CC(NC(=O)c1ccc(N2CCCC2)c([N+](=O)[O-])c1)c1ccc(S(N)(=O)=O)cc1 (configuration not stated),1,-1,98*,1,132,2
NS(=O)(=O)c1ccc(NC(=S)NC2CCCCCC2)cc1,nt,1,96*,-2,6,-1
CN(C)c1ccc(C=NNc2ccccn2)c(Cl)c1,-1,-2,nt,-2,nt,3
COc1ccc(N2CCN(CC(O)COc3ccc4c(c3)CCC4)CC2)cc1 (configuration not stated),nt,-1,97*,0,25,9
Cc1ccc(O)c(Sc2cc(C)ccc2O)c1,nt,0,99*,-1,16,10
O=C1CCc2cc(S(=O)(=O)NC(C(=O)NCc3cccnc3)c3ccccc3)ccc2N1 (configuration not stated),2,1,nt,0,nt,nt
COc1cc(-n2c(-c3ccccc3)n[nH]c2=S)c(OC)cc1Cl,-1,5,79*,0,-29,1
CCc1ccc(N(C(C)=O)C2C=CS(=O)(=O)C2)cc1 (configuration not stated),nt,1,-2,1,531*,nt
COc1ccc(-n2c(C)cc(/C=C/c3nc(O)c([N+](=O)[O-])c(=O)[nH]3)c2C)cc1,62*,-1,42,3,-7,33
COc1ccsc1S(=O)(=O)Nc1ccc(C(O)(C(F)(F)F)C(F)(F)F)cc1,nt,nt,nt,nt,nt,-2
O=C(N[C@H]1C=C[C@@H](CC(=O)N2CCCCC2)O[C@@H]1CO)c1cccc(F)c1,0,nt,nt,nt,nt,nt
COc1ccc(OC)c(S(=O)(=O)Nc2ccccc2O)c1,0,0,99*,6,-16,3
CCc1cc(C(=O)c2ccccc2)c(N)s1,2,2,99*,-3,-13,4
Cc1cc(C)cc(OCc2ccc(C(=O)O)o2)c1,nt,1,18,1,3,2
S=C(Nc1ccc(Cl)cc1)Nc1ccc2cn[nH]c2c1,3,1,-12,4,1,3
COc1cc(/C=C2/SC(=O)NC2=O)ccc1Oc1ccc([N+](=O)[O-])cc1[N+](=O)[O-],30,1,97*,-1,4,3
C/C=C/c1ccc([C@@H]2[C@H](CO)N(C(C)=O)C23CN(S(C)(=O)=O)C3)cc1,0,nt,nt,nt,nt,nt
CN1c2ccc(-c3ccc(C#N)cc3)cc2[C@H]2[C@H](CCN2S(=O)(=O)c2ccc(F)cc2)[C@@H]1CO,-3,nt,nt,nt,nt,nt
O=C(O)c1ccc(N/N=C/c2c[nH]c3ccccc23)cc1,2,2,98*,-21,-7,2
COC(=O)COc1cccc2c(=O)n(CC(=O)N3CCCc4ccccc43)ccc12,0,0,89*,0,15,nt
